Among the data in PubChem BioAssay are composite z-score and z-score values, retold here.

The subject of assay [1] is Plasmodium falciparum Sir2 (PF13_0152, Sir2A). The assay can be described thus: pfSir2 binders on small-molecule microarrays, primary screen, biochemical, small-molecule microarray, 635 nm fluorescence (AID 1098).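 Also: score merges spot fluorescence intensity with its signal-to-noise ratio.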 To be noted: small-molecule microarray binding, fluorescence 635 nm; higher = more signal.
Assay [2] in a line: small-molecule microarray binders of probe aDKK1, primary screen, biochemical, biotinylated probe, 635/667 nm fluorescence (AID 1099).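 Also: score merges 667nm spot fluorescence with signal to noise across triplicate slides.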 To be noted: higher = more signal.
Assay [3] can be described thus: small-molecule microarray binders of probe aCHRDL2, primary screen, biochemical, biotinylated probe, 635/667 nm fluorescence (AID 1100). Particulars: higher = more signal.
Assay [4] in a line: splicing luciferase reporter signal modulators, primary screen, spliceosome inhibition project, cell-based, HEK293, splice +/- reporter (AID 1101).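 Also: HEK293 cells carrying a splicing-competent luciferase reporter gene; test concentration not given here.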 To be noted: luminescence, 24 h, higher = more signal, called active from +8 up or from −8 down.
For assay [5], the target named is Fibroblast growth factor 10 (Homo sapiens) (UniProt O15520). In words: FGF10 binders on small-molecule microarrays, primary screen, biochemical, small-molecule microarray, 635 nm fluorescence (AID 1102). To be noted: FGF10 binding, fluorescence 635 nm, higher = more signal.
Fibroblast growth factor 10 (Homo sapiens), sequence (O15520 whole entry, looked up): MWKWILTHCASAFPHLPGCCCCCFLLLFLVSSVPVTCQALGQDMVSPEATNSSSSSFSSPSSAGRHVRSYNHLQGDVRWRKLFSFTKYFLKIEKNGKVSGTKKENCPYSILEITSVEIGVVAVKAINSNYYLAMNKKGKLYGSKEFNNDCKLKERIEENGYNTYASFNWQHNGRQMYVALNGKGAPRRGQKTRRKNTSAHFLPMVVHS
For assay [6], the system named is glycogen synthase kinase-3 (GSK3A per assay name; protocol says GSK3B). In words: GSK3 binders on small-molecule microarrays, primary screen, biochemical, small-molecule microarray, 635 nm fluorescence, GSK3A (AID 1103). Also: the record names both GSK3A and GSK3B. Particulars: small-molecule microarray binding, fluorescence 635 nm; higher = more signal.
Assay [7] addresses Epidermal growth factor receptor (Homo sapiens) (UniProt P00533). In words: EGFR binders on small-molecule microarrays, primary screen, biochemical, small-molecule microarray, 635 nm fluorescence (AID 1104).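 Also: score merges 667 nm emission intensity with spot signal to noise over triplicate slides.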 To be noted: EGFR binding, higher = more signal.
Assay [8] has as its target Follistatin-related protein 3 (Homo sapiens) (UniProt O95633). In words: FSTL3 binders on small-molecule microarrays, primary screen, biochemical, small-molecule microarray, 635 nm fluorescence (AID 1105).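 Also: score merges emission near 667 nm and signal to noise per printed spot across three slides.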 To be noted: FSTL3 binding, higher = more signal.
In assay [9] the target is Dickkopf-related protein 1 (Homo sapiens) (UniProt O94907). In words: DKK1 binders on small-molecule microarrays, primary screen, biochemical, small-molecule microarray, 635 nm fluorescence scan (AID 1106).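 Also: score merges emission near 667 nm with signal to noise over three replicate slides.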 To be noted: DKK1 binding, higher = more signal.
Dickkopf-related protein 1 (Homo sapiens), sequence (O94907 whole entry, looked up): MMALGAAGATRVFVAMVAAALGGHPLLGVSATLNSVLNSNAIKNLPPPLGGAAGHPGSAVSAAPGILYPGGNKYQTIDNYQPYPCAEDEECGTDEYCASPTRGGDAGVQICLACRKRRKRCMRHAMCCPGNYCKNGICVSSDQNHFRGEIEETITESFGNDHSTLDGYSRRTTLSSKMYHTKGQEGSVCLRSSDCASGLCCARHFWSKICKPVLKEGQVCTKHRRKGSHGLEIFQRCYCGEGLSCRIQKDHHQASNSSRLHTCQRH
Assay [10] deals with Inhibin beta A chain (activin A). In words: INHBA (activin A) binders on microarrays, primary screen, biochemical, small-molecule microarray, 635 nm fluorescence scan (AID 1107).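 Also: mouse activin A protein probed at 4.33 µg/mL on printed slides; score merges bound-protein fluorescence near 667 nm with spot signal-to-noise.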 Particulars: small-molecule microarray binding, higher = more signal.
For assay [11], the system named is Human papillomavirus type 1a protein E7 (residues 44-93). In words: HPV1a E7 fragment binders on microarrays, primary screen, biochemical, small-molecule microarray, residues 44-93, 635 nm fluorescence (AID 1108).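 Also: E7 fragment applied at 1 µg/mL in TBST for 1 h at 4 C; score combines spot fluorescence with its signal to noise ratio.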 Particulars: small-molecule microarray binding, fluorescence 635 nm; higher = more signal.
A short description of assay [12]: modulators of HCV replicon luciferase signal, primary screen, HCV replication inhibitor project, Huh7 cells, luciferase reporter (AID 1109).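 Also: huh7 hepatoma cells harbouring a luciferase neomycin HCV replicon reporter; luciferase luminescence as measure of HCV replicon replication; test concentration not given here.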 Particulars: 48 h, higher = more signal.
Assay [13] deals with Left-right determination factor 2 (Homo sapiens) (UniProt O00292). In words: LEFTY2 binders on small-molecule microarrays, primary screen, biochemical, small-molecule microarray, 635 nm fluorescence scan (AID 1110). To be noted: LEFTY2 binding, higher = more signal.
Left-right determination factor 2 (Homo sapiens), sequence (O00292 whole entry, looked up): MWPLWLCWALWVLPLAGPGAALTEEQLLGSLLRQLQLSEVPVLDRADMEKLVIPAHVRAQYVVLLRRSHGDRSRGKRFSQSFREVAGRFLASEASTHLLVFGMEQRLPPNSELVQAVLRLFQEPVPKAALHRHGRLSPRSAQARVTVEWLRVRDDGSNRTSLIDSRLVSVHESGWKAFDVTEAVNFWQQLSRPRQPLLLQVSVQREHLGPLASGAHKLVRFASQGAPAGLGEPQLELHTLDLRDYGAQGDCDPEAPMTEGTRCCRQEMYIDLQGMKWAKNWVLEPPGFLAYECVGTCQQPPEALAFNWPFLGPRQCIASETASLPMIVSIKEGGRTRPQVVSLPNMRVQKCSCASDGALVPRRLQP
For assay [14], the target named is Calmodulin-1 (Homo sapiens) (UniProt P0DP23). In words: CALM1 binders on microarrays, EGTA buffer, profiling panel, biochemical, small-molecule microarray, Cy5-labelled CALM1 (AID 1111).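 Also: labelled calmodulin applied in Tris saline Tween buffer holding calcium plus EGTA and DTT.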 To be noted: Cy5-CALM1 binding fluorescence, higher = more signal.
Assay [15] has the same target. In words: calcium-bound CALM1 binders on microarrays, profiling panel, artefact control for SMM control-protein annotation, biochemical, small-molecule microarray, Cy5-labelled CALM1, plus calcium (AID 1112).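 Also: score merges spot fluorescence with signal to noise from triplicate slides.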 To be noted: Cy5-CALM1 binding fluorescence, higher = more signal.
The nature of assay [16]: small-molecule microarray binders of probe aWnt5a, primary screen, biochemical, biotinylated probe, 635/667 nm fluorescence (AID 1113).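 Also: score merges 667 nm fluorescence intensity with signal-to-noise per printed feature.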 Particulars: higher = more signal.
A short description of assay [17]: small-molecule microarray binders of probe aShh, primary screen, biochemical, biotinylated probe, 635/667 nm fluorescence (AID 1114).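 Also: probe is biotin-labelled aShh protein from a stem cell growth factor screen; measures binding of labelled protein to compounds printed on the slide; score merges feature fluorescence at 667 nm with signal-to-noise.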 To be noted: higher = more signal.
Assay [18] is described as follows: small-molecule microarray binders of probe aNog, primary screen, biochemical, biotinylated probe, 635/667 nm fluorescence (AID 1115).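 Also: probe is biotinylated aNog protein used at 0.15 µg/mL for 1 h at 4 C; z-score combines 667 nm fluorescence of each spot with its signal to noise.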 To be noted: higher = more signal.
The target in assay [19] is Torsin-1A-interacting protein 1 (Homo sapiens) (UniProt Q5JTV8). The assay can be described thus: LAP1 binders from COS7 cell lysate, primary screen, small-molecule microarray, 635/667 nm fluorescence (AID 1116). Particulars: COS7-hLAP1 lysate binding, 635 nm fluorescence, higher = more signal.
Torsin-1A-interacting protein 1 (Homo sapiens), sequence (Q5JTV8 whole entry, looked up): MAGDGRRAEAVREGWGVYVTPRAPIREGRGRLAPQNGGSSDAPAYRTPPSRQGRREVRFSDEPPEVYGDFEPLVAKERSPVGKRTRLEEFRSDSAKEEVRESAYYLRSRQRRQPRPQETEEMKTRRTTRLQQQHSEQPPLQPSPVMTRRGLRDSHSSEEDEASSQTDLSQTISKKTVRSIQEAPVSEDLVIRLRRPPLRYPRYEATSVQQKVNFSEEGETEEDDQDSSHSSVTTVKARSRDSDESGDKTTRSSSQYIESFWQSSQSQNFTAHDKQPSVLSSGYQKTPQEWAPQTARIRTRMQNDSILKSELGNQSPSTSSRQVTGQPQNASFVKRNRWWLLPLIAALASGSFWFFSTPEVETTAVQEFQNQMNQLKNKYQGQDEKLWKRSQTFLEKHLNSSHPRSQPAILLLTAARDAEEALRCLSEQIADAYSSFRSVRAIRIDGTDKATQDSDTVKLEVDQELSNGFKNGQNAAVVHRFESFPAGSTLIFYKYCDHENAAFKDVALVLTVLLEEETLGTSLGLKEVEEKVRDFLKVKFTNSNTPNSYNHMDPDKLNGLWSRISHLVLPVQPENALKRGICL
Assay [20] has as its target Alpha-bungarotoxin (Bungarus multicinctus) (UniProt P60615). In words: alpha-bungarotoxin binders on microarray, profiling panel, artefact control for SMM control protein annotation, biochemical, small-molecule microarray, Alexa647 label, 635/667 nm fluorescence (AID 1117). Particulars: alpha-BTX-A647 binding fluorescence, higher = more signal.

Activity calls are given as the source filed them.

Follistatin-related protein 3 (Homo sapiens), sequence (O95633 whole entry, looked up): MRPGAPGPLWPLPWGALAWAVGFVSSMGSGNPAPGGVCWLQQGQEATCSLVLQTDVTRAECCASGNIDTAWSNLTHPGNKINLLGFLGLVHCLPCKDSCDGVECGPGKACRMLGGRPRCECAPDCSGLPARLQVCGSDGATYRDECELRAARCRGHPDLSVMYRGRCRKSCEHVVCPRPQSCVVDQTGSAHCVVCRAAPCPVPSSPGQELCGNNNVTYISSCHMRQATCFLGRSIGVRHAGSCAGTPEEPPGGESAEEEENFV
Alpha-bungarotoxin (Bungarus multicinctus), sequence (P60615 whole entry, looked up): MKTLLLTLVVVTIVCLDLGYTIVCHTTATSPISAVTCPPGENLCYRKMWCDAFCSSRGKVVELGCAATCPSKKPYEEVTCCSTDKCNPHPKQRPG
Epidermal growth factor receptor (Homo sapiens), sequence (P00533 whole entry, looked up): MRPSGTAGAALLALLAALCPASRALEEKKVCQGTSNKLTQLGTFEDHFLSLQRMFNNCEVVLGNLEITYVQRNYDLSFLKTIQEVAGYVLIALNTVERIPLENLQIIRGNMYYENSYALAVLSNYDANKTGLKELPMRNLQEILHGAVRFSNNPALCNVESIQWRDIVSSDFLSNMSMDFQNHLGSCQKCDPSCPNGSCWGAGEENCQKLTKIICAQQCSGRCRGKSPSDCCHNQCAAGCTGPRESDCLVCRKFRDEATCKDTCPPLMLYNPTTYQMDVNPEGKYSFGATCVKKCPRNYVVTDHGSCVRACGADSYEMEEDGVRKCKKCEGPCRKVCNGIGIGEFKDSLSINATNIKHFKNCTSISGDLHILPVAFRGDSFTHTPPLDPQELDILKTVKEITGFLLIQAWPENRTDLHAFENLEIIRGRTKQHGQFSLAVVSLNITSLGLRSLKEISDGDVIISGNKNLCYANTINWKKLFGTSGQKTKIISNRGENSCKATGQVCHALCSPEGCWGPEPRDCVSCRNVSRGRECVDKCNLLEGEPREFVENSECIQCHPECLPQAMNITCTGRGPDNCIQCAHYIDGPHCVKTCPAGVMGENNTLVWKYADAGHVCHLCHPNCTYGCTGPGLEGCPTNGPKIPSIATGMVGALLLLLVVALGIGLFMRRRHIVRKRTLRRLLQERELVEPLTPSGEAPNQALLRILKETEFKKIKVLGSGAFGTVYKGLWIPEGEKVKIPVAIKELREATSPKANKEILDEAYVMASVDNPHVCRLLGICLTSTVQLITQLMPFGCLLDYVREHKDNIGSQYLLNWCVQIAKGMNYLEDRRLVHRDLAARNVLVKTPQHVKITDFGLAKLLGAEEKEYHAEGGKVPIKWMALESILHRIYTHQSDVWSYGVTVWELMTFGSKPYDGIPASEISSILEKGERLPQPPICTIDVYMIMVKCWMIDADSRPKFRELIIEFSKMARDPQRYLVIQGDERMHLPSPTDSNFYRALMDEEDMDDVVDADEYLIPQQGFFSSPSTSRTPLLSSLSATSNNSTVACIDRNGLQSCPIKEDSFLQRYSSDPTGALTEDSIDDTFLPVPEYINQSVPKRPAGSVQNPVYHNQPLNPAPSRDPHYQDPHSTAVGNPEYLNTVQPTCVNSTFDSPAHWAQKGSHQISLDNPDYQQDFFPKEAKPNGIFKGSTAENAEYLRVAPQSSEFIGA

`CC1(C)O[C@H]2OC([C@H](O)CON3C(=O)c4ccccc4C3=O)[C@H](O)[C@H]2O1` (stereo not given in full): the composite z-score in [1] was -0.0933; in assay [2], -0.467; in assay [3], -0.562; in assay [5], 0.0612; in assay [6] it was 0.0618; in assay [7], 0.237. The composite z-score in [8] was 0.205; in assay [9] it was 0.46; in assay [10] it was -0.582; in assay [11], -0.0928; in assay [13], 0.244; in [14] it was -0.494. Further, the composite z-score in assay [15] is -0.539; in [16] it was -0.109; in assay [17], -0.27; in [18], -0.218; in assay [19] it was -0.1; in [20] it was -0.0472. The z-score is 0.105 (inactive) in [4] and -0.585 in assay [12].
For `CC(CCN1CCCCc2nc(C)c(C)cc21)=NO[C@H](C)c1cn([C@@H]2COC[C@H]2O)nn1`, the composite z-score in assay [1] is 0.742; in assay [2], -0.404; in [3], -0.961; in assay [5], 1.23; in assay [6], 1.16; in assay [7], 1.61. Moreover, the composite z-score in assay [8] is 1.43; in assay [9], 2.15; in [10], 1.21; in assay [11] it was 0.421; in assay [13], 1.35; in assay [14], -0.197. Besides, the composite z-score in [15] is -0.835; in assay [16], -0.222; in [17], -0.112; in [18], -0.158; in [19] it was 0.337; in [20], 1.3. Besides, the z-score in assay [4] is 1.09 (inactive); in [12], -0.219.
As for `COc1ccc(O[C@H]2C=C[C@@H](C#Cc3ccccc3)O[C@@H]2CO)cc1`, the composite z-score was 0.544 in [1]; -0.139 in assay [2]; -0.253 in assay [3]; 0.535 in assay [5]; -0.139 in assay [6]; 0.316 in [7]. In addition, the composite z-score was -0.0229 in assay [8]; 0.377 in assay [9]; 1.08 in assay [10]; 0.342 in [11]; -0.0192 in [13]; 1.42 in assay [14]. In addition, the composite z-score in [15] is 0.493; in [16], -0.124; in [17], 0.0048; in assay [18] it was -0.0428; in assay [19], 0.158; in assay [20] it was 0.439. In addition, the z-score in assay [4] is 1.45 (inactive); in [12], -2.17.
On to `C[C@@H]1CC[C@H]2C(=O)O[C@@H](CN=[N+]=[N-])CN2[C@H]1c1ccc(Br)cc1`, for which the composite z-score in assay [1] was 0.584; in assay [2] it was 0.0195; in assay [3], -0.669; in assay [5], 0.382; in [6], 0.636; in assay [7], 0.343. For the same compound, the composite z-score in [8] was found to be 0.345; in [9], 0.857; in assay [10], 0.455; in assay [11], 1.23; in assay [13], 0.672; in [14] it was 0.169. The composite z-score is -0.425 in assay [15]; -0.262 in [16]; -0.32 in [17]; -0.571 in assay [18]; 0.0942 in assay [19]; 0.601 in assay [20]. Also, the values for the z-score in assay [4] and in [12] were 0.659 (inactive) and -4.98, respectively.
As to `O=C1[C@H]2[C@H]3[C@H](O)[C@H](O)CC(=NOCc4ccccc4)[C@H]3CC[C@H]2C(=O)N1C1CCCCC1`, the composite z-score is 0.817 in assay [1]; -0.163 in [2]; -0.301 in [3]; 0.378 in [5]; 0.338 in [6]; 0.511 in [7]. Besides, the composite z-score was 0.448 in assay [8]; 0.79 in assay [9]; -0.0077 in assay [10]; 0.656 in [11]; 0.531 in assay [13]; 0.55 in assay [14]. Besides, the composite z-score in [15] was 0.158; in [16], -0.0572; in [17], 0.0754; in assay [18], 0.165; in [19], -0.106; in assay [20] it was 1.01. For the same compound, the figures for the z-score in assay [4] and in [12] were 0.395 (inactive) and 0.409, respectively.
Turning to `CC(CCN1CCCc2nc(C)c(C)cc21)=NO[C@H](C)c1cn([C@H](CO)Cc2ccccc2)nn1`, the composite z-score in assay [1] is 0.721; in assay [2], -0.319; in assay [3], -0.395; in assay [5], 0.59; in [6], 0.605; in assay [7], 0.596. The composite z-score was 0.761 in assay [8]; 0.935 in [9]; 1.11 in assay [10]; 1.01 in assay [11]; 0.796 in assay [13]; -0.276 in assay [14]. For the same compound, the composite z-score in assay [15] was -0.519; in assay [16], -0.0704; in assay [17] it was -0.16; in [18] it was 0.029; in assay [19], 0.613; in assay [20], -0.207. Besides, the z-score is 0.407 (inactive) in [4] and -1.73 in assay [12].
In the case of `CCCNC(=O)OC[C@H]1O[C@H](CCON=C2c3cc(OC)ccc3O[C@H](c3cccc(OC)c3)[C@H]2O)C=C[C@@H]1Oc1ccc(OC)cc1`, the composite z-score was 0.204 in [1]; 0.0079 in assay [2]; -0.0136 in assay [3]; 0.744 in assay [5]; 0.21 in [6]; 0.474 in assay [7]. The composite z-score in assay [8] is 0.54; in [9], 0.273; in [10] it was -0.479; in [11], 0.523; in assay [13], 0.322; in [14], 0.571. The composite z-score in assay [15] is 0.0967; in [16], -0.187; in assay [17], -0.0035; in assay [18], -0.239; in assay [19], 1.28; in assay [20], 1.2. Moreover, the z-score was -0.553 (inactive) in [4] and -3.02 in assay [12].
